15 compounds from ChEMBL document CHEMBL1961873, “Compounds: GSK PKIS; Assays: Nanosyn kinase panel” (2012) can be followed below.

A word on the inhibition: it is the drop in the measured response relative to a control, in per cent.

The target of assay [1] is Fibroblast growth factor receptor 4 (Homo sapiens) (UniProt P22455). The conditions noted are these: at 1 µM.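 Also: reported figure is the averaged percent inhibition of FGFR4, from the GSK PKIS kinase screening panel.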
In assay [2] the target is Tyrosine-protein kinase Fgr (Homo sapiens) (UniProt P09769). The conditions noted are these: at 0.1 µM.
Sequence of Tyrosine-protein kinase Fgr (Homo sapiens) (P09769 2-529 limits assumed): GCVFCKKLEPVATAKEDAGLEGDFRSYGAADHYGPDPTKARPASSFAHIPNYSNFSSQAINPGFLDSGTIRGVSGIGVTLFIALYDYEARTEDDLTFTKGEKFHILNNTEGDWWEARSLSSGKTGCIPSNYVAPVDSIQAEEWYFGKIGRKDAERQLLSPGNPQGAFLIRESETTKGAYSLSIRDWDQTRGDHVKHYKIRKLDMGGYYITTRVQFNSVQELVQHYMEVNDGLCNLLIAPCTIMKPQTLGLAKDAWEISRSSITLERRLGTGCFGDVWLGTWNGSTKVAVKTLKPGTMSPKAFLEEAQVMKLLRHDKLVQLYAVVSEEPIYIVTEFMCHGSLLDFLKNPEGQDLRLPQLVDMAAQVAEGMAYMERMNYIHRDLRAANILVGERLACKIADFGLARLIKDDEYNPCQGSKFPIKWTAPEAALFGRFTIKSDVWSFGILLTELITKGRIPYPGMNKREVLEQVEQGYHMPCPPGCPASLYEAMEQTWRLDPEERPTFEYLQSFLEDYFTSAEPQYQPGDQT
Assay [3] has the same target. The conditions noted are these: at 1 µM.
The target of assay [4] is Vascular endothelial growth factor receptor 1 (Homo sapiens) (UniProt P17948). The conditions noted are these: at 0.1 µM.
Sequence of Vascular endothelial growth factor receptor 1 (Homo sapiens) (P17948 whole entry): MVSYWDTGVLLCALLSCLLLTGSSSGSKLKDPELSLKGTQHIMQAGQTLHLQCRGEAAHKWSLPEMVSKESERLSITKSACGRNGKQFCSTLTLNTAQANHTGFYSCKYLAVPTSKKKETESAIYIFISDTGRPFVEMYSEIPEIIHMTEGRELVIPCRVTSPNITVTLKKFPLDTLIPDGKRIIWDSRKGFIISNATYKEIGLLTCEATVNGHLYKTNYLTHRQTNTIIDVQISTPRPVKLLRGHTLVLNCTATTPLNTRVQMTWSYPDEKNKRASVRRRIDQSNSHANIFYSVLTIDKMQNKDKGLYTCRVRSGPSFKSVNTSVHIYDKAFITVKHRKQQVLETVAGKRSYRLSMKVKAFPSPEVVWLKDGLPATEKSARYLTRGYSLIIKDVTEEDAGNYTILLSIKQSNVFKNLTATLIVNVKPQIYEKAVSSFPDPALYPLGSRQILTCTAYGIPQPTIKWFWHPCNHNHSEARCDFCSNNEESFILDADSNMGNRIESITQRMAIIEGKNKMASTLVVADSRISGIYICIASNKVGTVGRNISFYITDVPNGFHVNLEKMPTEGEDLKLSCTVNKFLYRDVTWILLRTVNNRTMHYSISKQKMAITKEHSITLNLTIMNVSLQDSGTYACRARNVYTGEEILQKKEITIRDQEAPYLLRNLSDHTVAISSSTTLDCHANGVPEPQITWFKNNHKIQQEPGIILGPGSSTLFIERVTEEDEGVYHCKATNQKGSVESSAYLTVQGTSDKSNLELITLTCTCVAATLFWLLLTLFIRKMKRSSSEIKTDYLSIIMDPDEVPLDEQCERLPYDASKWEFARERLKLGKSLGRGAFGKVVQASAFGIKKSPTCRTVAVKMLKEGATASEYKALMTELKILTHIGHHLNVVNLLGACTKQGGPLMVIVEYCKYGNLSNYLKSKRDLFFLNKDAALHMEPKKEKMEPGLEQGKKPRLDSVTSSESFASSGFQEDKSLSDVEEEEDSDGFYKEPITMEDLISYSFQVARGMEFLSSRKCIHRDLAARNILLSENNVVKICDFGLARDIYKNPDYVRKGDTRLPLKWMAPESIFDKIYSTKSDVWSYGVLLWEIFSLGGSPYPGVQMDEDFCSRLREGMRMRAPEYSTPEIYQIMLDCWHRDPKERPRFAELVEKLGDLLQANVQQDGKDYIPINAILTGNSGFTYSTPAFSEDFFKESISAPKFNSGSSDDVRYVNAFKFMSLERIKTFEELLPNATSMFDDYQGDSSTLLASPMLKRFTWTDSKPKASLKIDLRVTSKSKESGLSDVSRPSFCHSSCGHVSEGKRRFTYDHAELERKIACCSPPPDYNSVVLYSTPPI
Assay [5] has the same target. The conditions noted are these: at 1 µM.
The target in assay [6] is Receptor-type tyrosine-protein kinase FLT3 (Homo sapiens) (UniProt P36888). The conditions noted are these: at 0.1 µM.
For assay [7] the target is unchanged. The conditions noted are these: at 1 µM.
The subject of assay [8] is T1, Receptor-type tyrosine-protein kinase FLT3 (Homo sapiens), P36888 [D835Y].
T1 sequence (whole entry): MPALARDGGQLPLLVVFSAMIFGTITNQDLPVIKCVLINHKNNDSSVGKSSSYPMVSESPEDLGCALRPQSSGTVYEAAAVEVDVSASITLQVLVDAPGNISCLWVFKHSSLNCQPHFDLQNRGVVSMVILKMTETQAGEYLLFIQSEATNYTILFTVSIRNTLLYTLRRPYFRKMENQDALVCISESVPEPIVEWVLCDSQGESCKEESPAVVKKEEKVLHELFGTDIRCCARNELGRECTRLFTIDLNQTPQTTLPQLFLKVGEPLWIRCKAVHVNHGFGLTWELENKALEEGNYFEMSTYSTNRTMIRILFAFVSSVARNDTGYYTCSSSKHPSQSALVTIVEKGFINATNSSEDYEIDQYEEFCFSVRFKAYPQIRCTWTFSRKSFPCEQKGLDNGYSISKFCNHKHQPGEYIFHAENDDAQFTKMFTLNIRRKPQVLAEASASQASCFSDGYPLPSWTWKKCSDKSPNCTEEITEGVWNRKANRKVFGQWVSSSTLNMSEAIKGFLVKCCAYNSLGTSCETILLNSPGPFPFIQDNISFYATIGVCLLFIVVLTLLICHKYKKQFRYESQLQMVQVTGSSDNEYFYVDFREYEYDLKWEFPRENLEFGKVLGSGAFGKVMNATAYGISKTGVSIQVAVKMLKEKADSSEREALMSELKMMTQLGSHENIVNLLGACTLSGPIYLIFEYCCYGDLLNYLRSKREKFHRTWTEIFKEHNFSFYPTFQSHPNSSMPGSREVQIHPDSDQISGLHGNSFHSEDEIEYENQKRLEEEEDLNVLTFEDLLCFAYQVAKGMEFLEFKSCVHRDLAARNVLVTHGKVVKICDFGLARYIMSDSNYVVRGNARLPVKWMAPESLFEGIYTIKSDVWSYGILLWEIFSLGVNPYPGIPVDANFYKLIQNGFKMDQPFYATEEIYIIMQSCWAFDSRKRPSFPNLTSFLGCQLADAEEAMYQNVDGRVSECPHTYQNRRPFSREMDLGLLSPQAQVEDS
The conditions noted are these: at 0.1 µM.

The target of assay [9] is Non-receptor tyrosine-protein kinase TYK2 (Homo sapiens) (UniProt P29597). The conditions noted are these: at 1 µM.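 Also: values are mean percent inhibition of TYK2 kinase.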
Sequence of Non-receptor tyrosine-protein kinase TYK2 (Homo sapiens) (P29597 whole entry): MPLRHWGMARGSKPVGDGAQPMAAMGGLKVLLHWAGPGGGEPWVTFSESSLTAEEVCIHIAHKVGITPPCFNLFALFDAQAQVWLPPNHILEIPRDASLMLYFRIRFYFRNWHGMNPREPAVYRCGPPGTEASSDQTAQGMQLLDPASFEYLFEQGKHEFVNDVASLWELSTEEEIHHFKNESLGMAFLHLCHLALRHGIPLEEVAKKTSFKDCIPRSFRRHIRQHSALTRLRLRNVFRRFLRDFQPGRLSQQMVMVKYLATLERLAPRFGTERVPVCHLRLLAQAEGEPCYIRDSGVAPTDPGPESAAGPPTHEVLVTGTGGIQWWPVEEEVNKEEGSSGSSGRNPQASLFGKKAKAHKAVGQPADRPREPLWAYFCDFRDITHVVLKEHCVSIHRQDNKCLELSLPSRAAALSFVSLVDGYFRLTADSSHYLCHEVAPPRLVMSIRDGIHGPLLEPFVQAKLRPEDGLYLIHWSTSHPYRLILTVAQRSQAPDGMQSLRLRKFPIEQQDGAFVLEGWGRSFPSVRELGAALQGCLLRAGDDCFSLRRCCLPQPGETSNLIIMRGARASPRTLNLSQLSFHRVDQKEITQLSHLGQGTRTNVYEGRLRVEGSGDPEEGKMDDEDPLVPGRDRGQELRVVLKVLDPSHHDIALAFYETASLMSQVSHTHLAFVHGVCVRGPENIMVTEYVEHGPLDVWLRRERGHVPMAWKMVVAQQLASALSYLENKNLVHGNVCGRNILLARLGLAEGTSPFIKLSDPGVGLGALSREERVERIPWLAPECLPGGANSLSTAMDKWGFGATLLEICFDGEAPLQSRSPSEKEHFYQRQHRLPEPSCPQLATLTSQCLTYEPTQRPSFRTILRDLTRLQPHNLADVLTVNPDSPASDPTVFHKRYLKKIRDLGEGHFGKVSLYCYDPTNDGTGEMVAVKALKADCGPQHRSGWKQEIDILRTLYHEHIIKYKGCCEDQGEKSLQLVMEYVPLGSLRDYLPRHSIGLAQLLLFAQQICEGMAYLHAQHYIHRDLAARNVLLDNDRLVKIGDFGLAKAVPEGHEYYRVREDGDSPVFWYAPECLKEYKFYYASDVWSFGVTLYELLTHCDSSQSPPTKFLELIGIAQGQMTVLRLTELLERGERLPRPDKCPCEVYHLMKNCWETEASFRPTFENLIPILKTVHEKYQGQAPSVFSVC
Assay [10] addresses T2, Tyrosine-protein kinase receptor TYRO3 (Homo sapiens) (UniProt Q06418).
T2 sequence (whole entry): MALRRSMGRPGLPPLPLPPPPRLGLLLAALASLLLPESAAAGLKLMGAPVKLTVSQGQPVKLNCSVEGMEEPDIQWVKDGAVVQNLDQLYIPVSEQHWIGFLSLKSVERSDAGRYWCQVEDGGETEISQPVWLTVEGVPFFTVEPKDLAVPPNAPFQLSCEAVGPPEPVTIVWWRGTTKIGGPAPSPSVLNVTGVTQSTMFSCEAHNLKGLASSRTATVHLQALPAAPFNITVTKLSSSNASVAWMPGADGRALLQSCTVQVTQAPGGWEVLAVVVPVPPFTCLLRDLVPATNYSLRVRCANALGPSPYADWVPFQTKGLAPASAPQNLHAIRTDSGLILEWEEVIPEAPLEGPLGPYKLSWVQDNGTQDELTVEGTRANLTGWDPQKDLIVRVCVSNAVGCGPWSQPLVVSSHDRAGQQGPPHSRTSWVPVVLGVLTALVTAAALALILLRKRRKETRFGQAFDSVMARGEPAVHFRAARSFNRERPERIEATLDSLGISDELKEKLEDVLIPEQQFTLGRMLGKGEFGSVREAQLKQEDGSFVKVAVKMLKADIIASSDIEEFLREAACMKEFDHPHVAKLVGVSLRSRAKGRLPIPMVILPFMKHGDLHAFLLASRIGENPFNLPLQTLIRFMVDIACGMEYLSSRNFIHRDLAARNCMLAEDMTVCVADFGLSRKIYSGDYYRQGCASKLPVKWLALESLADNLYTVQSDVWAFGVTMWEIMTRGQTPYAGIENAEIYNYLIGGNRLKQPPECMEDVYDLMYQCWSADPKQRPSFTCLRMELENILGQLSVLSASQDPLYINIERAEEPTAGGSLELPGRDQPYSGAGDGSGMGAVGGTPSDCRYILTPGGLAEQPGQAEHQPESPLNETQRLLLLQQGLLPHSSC
The conditions noted are these: at 0.1 µM.

Sequence of Fibroblast growth factor receptor 4 (Homo sapiens) (P22455 22-802 limits assumed): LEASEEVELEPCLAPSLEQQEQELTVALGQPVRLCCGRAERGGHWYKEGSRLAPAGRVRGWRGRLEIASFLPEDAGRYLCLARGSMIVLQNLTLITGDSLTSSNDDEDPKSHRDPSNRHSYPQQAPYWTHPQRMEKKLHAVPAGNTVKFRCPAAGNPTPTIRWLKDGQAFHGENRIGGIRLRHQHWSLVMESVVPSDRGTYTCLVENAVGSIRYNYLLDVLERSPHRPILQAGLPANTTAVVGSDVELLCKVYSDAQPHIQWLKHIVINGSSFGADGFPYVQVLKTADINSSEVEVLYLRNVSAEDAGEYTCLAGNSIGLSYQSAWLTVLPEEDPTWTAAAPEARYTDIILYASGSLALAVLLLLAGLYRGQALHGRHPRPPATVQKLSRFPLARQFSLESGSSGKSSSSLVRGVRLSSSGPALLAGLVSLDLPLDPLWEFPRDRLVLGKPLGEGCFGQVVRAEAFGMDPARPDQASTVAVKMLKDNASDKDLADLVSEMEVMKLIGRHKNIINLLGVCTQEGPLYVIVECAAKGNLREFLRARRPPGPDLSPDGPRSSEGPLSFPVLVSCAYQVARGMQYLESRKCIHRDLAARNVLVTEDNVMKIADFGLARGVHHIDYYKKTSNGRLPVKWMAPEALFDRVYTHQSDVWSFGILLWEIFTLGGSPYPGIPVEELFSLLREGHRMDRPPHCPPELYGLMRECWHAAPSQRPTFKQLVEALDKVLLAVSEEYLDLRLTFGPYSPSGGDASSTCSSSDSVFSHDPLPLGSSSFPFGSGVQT

Consider `COc1cc2ncn(-c3cc(OCc4cccs4)c(C(N)=O)s3)c2cc1OC`, for which the inhibition in assay [1] is 1.23%; in [2] it was 11.1%; in assay [3], 13.7%; in assay [4], 2.16%; in [5], 10.3%; in assay [6], 0.99%. Further, the inhibition was 4.24% in assay [7], -6.36% in [8], 0.53% in [9] and 2.86% in assay [10].
Consider `CCS(=O)(=O)c1ccc(OC)c(Nc2ncc(-c3ccccc3Cl)o2)c1`, for which the inhibition was determined as 4.03% in assay [1]; 3.37% in assay [2]; 17% in assay [3]; 3.73% in assay [4]; 13.8% in [5]; 2.1% in assay [6]. In addition, the inhibition in assay [7] is 21.1%; in assay [8] it was 7.14%; in assay [9] it was -1.06%; in assay [10] it was 5.33%.
For the compound `CNC(=O)c1cncc(/C=C/c2c(C)cccc2C)c1`, the inhibition in assay [1] was -4.47%; in [2], 6.6%; in assay [3], 29.6%; in assay [4], 1.75%; in [5], 1.51%; in [6] it was -1.59%. For the same compound, the inhibition in assay [7] was found to be 1.3%; in assay [8], 3.49%; in assay [9] it was 0.52%; in assay [10], 0.85%.
`CN(c1ccc(NC(=O)Nc2c(Cl)cccc2Cl)cc1)c1ccnc(Nc2cccc(CS(C)(=O)=O)c2)n1`: the inhibition in assay [1] amounted to 2.06%; in assay [2] it was 24.3%; in assay [3], 51.9%; in assay [4], 38.5%; in assay [5], 51%; in assay [6], 78.2%. In addition, the inhibition was 84.9% in [7], 28.2% in assay [8], 1.51% in assay [9] and 4.61% in assay [10].
Take `Nc1nccc(-c2c(-c3ccc(F)cc3)ncn2C2CCC(O)CC2)n1` (centres undefined): the inhibition in assay [1] worked out at 0.55%; in assay [2], 1.87%; in assay [3], 16.5%; in [4], 0.09%; in assay [5], 1.16%; in assay [6], 1.8%. Besides, the inhibition in [7] is -0.14%; in assay [8], 3.94%; in assay [9] it was 0.09%; in assay [10], 0.62%.
As to `N#Cc1ccc(Oc2nccc(-c3c(-c4ccc(F)cc4)ncn3C3CCNCC3)n2)cc1`, the inhibition in assay [1] is -0.84%; in assay [2] it was 3.69%; in assay [3] it was 6.62%; in assay [4] it was -0.44%; in assay [5], -0.67%; in [6] it was -0.97%. Moreover, the inhibition is 3.98% in [7], -7.02% in assay [8], -0.38% in assay [9] and 2.69% in assay [10].
Regarding `c1ccc(Oc2ccc(Nc3ncc(-c4ccccc4)o3)cc2)cc1`, the inhibition in assay [1] was determined as 3.31%; in assay [2], 1.2%; in assay [3], 4.81%; in assay [4], 1.53%; in assay [5] it was 4.46%; in assay [6], 2.44%. Besides, the inhibition in assay [7] was 13.3%; in assay [8] it was 0.51%; in [9], -0.96%; in assay [10] it was 2.18%.
With `COc1cc(Nc2ncc(-c3ccccc3)o2)cc(OC)c1OC`, the inhibition in [1] came to 1.36%; in assay [2], 3.9%; in [3], 29.4%; in assay [4] it was 8.63%; in [6], 61.7%; in assay [7] it was 90.8%. Also, the inhibition is 14.2% in assay [8], 6.55% in assay [9] and -1.23% in [10].
In the case of `COc1ccc(-c2ccc3c(NC(=O)C4CC4)n[nH]c3n2)cc1`, the inhibition in [1] was 0.39%; in [2] it was 3.05%; in [3] it was 6.74%; in assay [4] it was -0.58%; in assay [5] it was 0.09%; in [6], 0.61%. Besides, the inhibition in assay [7] is 3.42%; in assay [8], -3.58%; in assay [9], -0.42%; in [10] it was 2.92%.
Turning to `O=C1Nc2ccccc2/C1=C/Nc1ccc(-n2cncn2)cc1`, the inhibition in assay [1] worked out at 2.81%; in assay [2], 4.93%; in assay [3], 12.8%; in [4], 4.03%; in assay [5] it was 24.1%; in [6], 12.5%. The inhibition in assay [7] came out at 53.7%; in assay [8] it was 16.4%; in assay [9] it was 12.3%; in assay [10], 3.19%.
For the compound `O=C(Nc1n[nH]c2cc(-c3cc(F)ccc3F)ccc12)C1CC1`, the inhibition in [1] was found to be 0.78%; in [2], 3.33%; in [3] it was 7.71%; in assay [4] it was 0.6%; in [5] it was 1.91%; in assay [6], 1.12%. Besides, the inhibition in assay [7] is 4.67%; in [8] it was -5.43%; in assay [9], -2.35%; in assay [10] it was 3.8%.
`CN(C)CCOc1ccc(-c2cc(-c3ccc4c(c3)CCC4=NO)c(-c3ccncc3)o2)cc1`: the inhibition in [1] is -1.71%; in [2], 1.5%; in assay [3], 7.33%; in assay [4], -0.18%; in [5] it was -0.16%; in assay [6], -0.73%. The inhibition in assay [7] is -1.89%; in assay [8] it was -7.59%; in assay [9], 0.1%; in [10], -0.87%.
Consider `Clc1ccc(CNc2nccc(-c3cnn4ncccc34)n2)cc1`, for which the inhibition in assay [1] was 1.27%; in assay [2] it was 3.59%; in assay [3] it was 4%; in assay [4], -1.24%; in assay [5] it was 6.44%; in assay [6], 1.16%. In addition, the inhibition turned out to be 1.79% in [7], 2.77% in assay [8], 1.83% in assay [9] and 1.5% in assay [10].
Regarding `CN(C)c1ccc2c(c1)/C(=C/Nc1ccc(S(N)(=O)=O)cc1)C(=O)N2`, the inhibition in assay [1] came to 3.82%; in [2], 2.49%; in assay [3] it was 16.7%; in assay [4], 1.02%; in assay [5], 12.6%; in [6] it was 3.53%. Moreover, the inhibition was 17.7% in assay [7], 0.41% in [8], 17.2% in assay [9] and 3.54% in assay [10].
`Fc1ccc(-c2nc3n(c2-c2ccncc2)CCS3)cc1`: the inhibition is -1.43% in [1]; 3.23% in assay [2]; 5.64% in [3]; 0.95% in assay [4]; 4.64% in assay [5]; 2.5% in [6]. Further, the inhibition in assay [7] is 4.49%; in assay [8], 4.1%; in assay [9], -3.88%; in assay [10], 2.21%.
